Screening results deposited in PubChem BioAssay by National Center for Advancing Translational Sciences (NCATS).
Only some compounds are listed: those with a hit (about 2.4% of all), similar ones and a draw of the others.
Cruzain noTriton: cruzain (T. cruzi) inhibition without detergent | Potency, µM, hits mostly inhibitors | 2.3% of 200,000 active | AID 1476 | purified cruzain, Z-FR-AMC fluorescence, no detergent; further: nearly all actives have a fitted effect of over 40% in size
Target sequence (P25779 123-467 limits assumed): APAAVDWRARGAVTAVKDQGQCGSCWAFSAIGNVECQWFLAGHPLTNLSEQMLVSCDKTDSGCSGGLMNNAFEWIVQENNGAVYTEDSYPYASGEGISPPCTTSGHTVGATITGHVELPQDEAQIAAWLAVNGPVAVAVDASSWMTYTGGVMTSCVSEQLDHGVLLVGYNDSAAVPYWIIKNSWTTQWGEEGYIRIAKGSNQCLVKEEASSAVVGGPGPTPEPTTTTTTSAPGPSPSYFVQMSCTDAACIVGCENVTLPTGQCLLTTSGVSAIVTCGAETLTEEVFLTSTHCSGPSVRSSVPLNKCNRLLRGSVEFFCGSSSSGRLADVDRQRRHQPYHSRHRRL
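Detergent-free condition (0.00005% Triton X-100) in acetate buffer pH 5.5 with DTT. 1.5 nM enzyme and compound were pre-mixed 15 min, then 2 uM Z-FR-AMC substrate added; reaction progress from fluorescence change between first and third reads (60 s).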
Cruzain Triton: cruzain (T. cruzi) inhibition with detergent; Potency, µM, actives largely listed as inhibitors; 0.43% of 200,000 active; AID 1478; purified cruzain, Z-FR-AMC fluorescence, 0.01% Triton; P25779; further: nearly all actives have a fitted effect of over 40% in size
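Detergent-containing run (0.01% Triton X-100) in acetate buffer pH 5.5 with 5 mM DTT: enzyme at 1.5 nM final, 15 min compound preincubation at room temperature, then 2 uM Z-FR-AMC substrate. Activity taken as 60 s fluorescence increase at 360/450 nm.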
Hits are given with their value; n = inactive; u = inconclusive. The call rests on the fitted dose curve; in most records, active means well fitted curve in the direction sought with a large enough effect; inconclusive means small, poorly fitted or top-dose-only effect, or another doubt; inactive means no such curve, though single readings can be large; an effect the other way counts as inactive or inconclusive.

SMILES	Cruzain noTriton	Cruzain Triton
CCOC(=O)c1cccc(NC(=O)CCc2c(C)nn(-c3ccc(N4CCCCC4)nn3)c2C)c1	u	n
N#C/C(=C\Nc1ccccn1)C(=O)c1ccco1	n	n
CS(=O)(=O)N(CC(=O)N/N=C/c1cc([N+](=O)[O-])ccc1Cl)c1ccccc1	n	n
COc1cc(/C=N/NC(=O)C(=O)/C=C2\NC3(CCCC3)Cc3ccccc32)ccc1O	n	n
Cc1c(C(=O)N/N=C/c2ccccc2)[nH]c2ccc(Cl)cc12	n	n
COC(=O)[C@@]1(Cc2ccc(OC)cc2)[C@H]2c3cc(C(=O)N(C)C)n(Cc4ccc(OC)c(OC)c4)c3C[C@H]2CN1C(=O)c1ccccc1	u	n
O=C(CSc1ncc2c(n1)-c1cc(Cl)ccc1N(Cc1ccccc1F)S2(=O)=O)Nc1cccc(C(F)(F)F)c1	16µM	n
CCc1cc2c(=O)[nH]c(Cc3ccccc3)nc2s1	u	n
CCOc1ccc(NC(=O)/C(C#N)=C/c2ccc(N3CCCC3)c(C)c2)cc1	10µM	n
Cc1ccc(C(=O)Nc2ccc(N3CCOCC3)cc2)cc1	n	n
Cc1oc(-c2ccccc2Cl)nc1CS(=O)CC(=O)N1CCN(c2cccc(C(F)(F)F)c2)CC1 (stereo not drawn)	u	n
O=C(c1csnn1)N1CCC2(CC1)CN(c1cccc(-c3ccccc3)c1)C2	u	n
N#CC(=C(/N)Sc1ccccc1N)/C(C#N)=C(/N)Sc1ccccc1N	u	n
CCCCOC(=O)c1ccc(-c2ccc(/C=N/NC(=S)NCC)o2)cc1	25.1µM	n
Cc1cccc(NC(=O)Cn2c(=O)c3cccn3c3ccccc32)c1C	u	n
O=C(/C=C/c1cccs1)Nc1ccc(N2CCOCC2)c(S(=O)(=O)Nc2ccccc2Cl)c1	25.1µM	n
COCCn1c(=O)c(CCc2ccccc2)nc2cnc(Nc3cccc(OC)c3)nc21	n	n
Cc1cc(C)nc(SCc2cc(=O)c(OC(=O)c3ccco3)co2)n1	u	25µM
Cc1ccc(C(=O)c2no[n+]([O-])c2C(=O)c2ccc(C)cc2)cc1	25µM	u
COc1ccc(C(=O)Nc2noc3ccccc23)cc1	n	n
Cc1ccc2cccc(NC(=O)C(C)Oc3ccc(Cl)cc3Cl)c2n1 (stereo not drawn)	n	n
CC(NS(=O)(=O)c1ccccc1)C(c1cccs1)N1CCN(C)CC1 (stereo not drawn)	n	n
O=C(CSc1nnc(-c2cccs2)o1)c1cccs1	n	n
O=C(NCc1ccc(-c2nc3ccccc3s2)cc1)c1ccco1	25µM	n
Cc1cccc(C)c1NC(=O)COc1ccc2c(C)c(Cc3ccccc3)c(=O)oc2c1C	12.6µM	n
SMILES	Cruzain noTriton	Cruzain Triton
COc1ccc(C(=O)COc2ccc(NC(C)=O)cc2)cc1	n	n
CC1=C(C)CS(=O)N(S(=O)(=O)c2ccccc2)C1 (stereo not drawn)	n	n
Cc1cc([N+](=O)[O-])cnc1NC(C)c1ccccc1 (stereo not drawn)	n	n
O=C(O)c1cccc(CSc2nc(-c3ccc(Cl)cc3)cc(C(F)(F)F)n2)c1	n	28µM
O=C(CSc1nc2sc3c(c2c(=O)[nH]1)CCCC3)Nc1ccccc1F	n	n
Cc1nc(Nc2ccccc2)c2nc(-c3ccccc3)n(CCCN3CCCCC3C)c2n1 (stereo not drawn)	n	n
Cc1cc(Cc2cc(C)c(N)cc2N)c(N)cc1N	n	n
CCN1CCN(Cc2nc3cc(NC(=O)c4cc(OC)c(OC)c(OC)c4)ccc3n2CC)CC1	n	n
Sc1ccc2ccccc2c1CNCc1ccccc1	n	n
COc1ccc(S(=O)(=O)N2CCC(CN3C(=O)c4cccc5cccc(c45)C3=O)CC2)cc1	25µM	n
COc1cc(NC(=O)CN2CCN(c3ccccc3)CC2)c(C)cc1[N+](=O)[O-]	u	n
Cc1cccc([N+](=O)[O-])c1C	n	n
Cc1ccc(NC(=O)C2CCN(S(=O)(=O)c3c(C)noc3/C=C/c3cccs3)CC2)cc1F	u	n
CCOC(=O)c1ccc(N2C(=O)c3[nH]nc(-c4ccccc4)c3C2c2ccc(CC)cc2)cc1 (stereo not drawn)	13µM	n
c1ccc(N2CCN(c3nc4cc5c(cc4s3)OCO5)CC2)cc1	13µM	n
COc1ccc(-c2csc3nc(C)n(-n4cccc4)c(=O)c23)cc1OC	n	n
COC(=O)c1ccccc1NC(=O)c1ccc(COc2cccc3ccccc23)o1	15.8µM	n
CCOC(=O)c1c(NC(=O)CC2SC(N)=NC2=O)sc2c1CCC(C)C2 (stereo not drawn)	u	n
CCc1ccc(NC(=O)CSc2nc3c([nH]c4ccccc43)c(=O)n2-c2ccc(C)cc2)cc1	u	n
COC(=O)c1ccc(Cn2c(SCc3cccc(C)c3)nc3ccncc32)cc1	u	n
COc1ccc(OCC(=O)Nc2nc3ccccc3[nH]2)cc1	n	n
C#CCn1c(=NC(=O)c2ccc(S(=O)(=O)N3CCc4ccccc4C3)cc2)sc2cc(S(N)(=O)=O)ccc21	10µM	n
COc1ccc(CNC(=O)Cc2coc3ccc(C)cc23)cc1	n	n
